PubChem BioAssay (NCI)
About 79,000 compounds went through this panel and 15% of them were active in at least one assay; those are over-represented in the sample as a whole. Activity calls are given as the source filed them. Cut-off read from the data, not from the text of the source: active = growth inhibition above about 70%; inactive = the rest.

Key:
[1] = NCI Yeast Anticancer Drug Screen. Data for the rad52 strain (AID 147);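 note: 0% = growth of vehicle-treated control cultures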; settings: S. cerevisiae rad52 mutant growth inhibition, hits give high values
Outline: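 DNA repair-defective yeast; compound exposure; growth scored against vehicle controls.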

[2] = NCI Yeast Anticancer Drug Screen. Data for the wt1 strain (AID 149);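 note: 0% = growth of vehicle-treated wt1 cultures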; settings: S. cerevisiae wt1 strain (SPY 50644) growth inhibition, hits give high values
Outline: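 Each compound is tested on wt1 yeast and the loss of growth versus vehicle gives the inhibition value.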

[3] = NCI Yeast Anticancer Drug Screen. Data for the rad50EPP+ strain (AID 151);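 note: 0% = growth of vehicle-treated control cultures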; settings: S. cerevisiae rad50 mutant strain, hits give high values
Outline: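 rad50EPP+ yeast treated with test compounds. Readout: growth vs vehicle control.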

[4] = NCI Yeast Anticancer Drug Screen. Data for the mgt1 strain (AID 153); settings: S. cerevisiae mgt1 mutant growth inhibition, hits give high values
Outline: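 Growth inhibition relative to vehicle controls was scored for the mgt1 yeast strain after compound exposure.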

[5] = NCI Yeast Anticancer Drug Screen. Data for the rad50 strain (AID 155);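 note: 0% = growth of vehicle-only cultures of the same strain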; settings: S. cerevisiae rad50 strain growth inhibition, hits give high values
Outline: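 Vehicle-treated cultures provide the reference for the growth inhibition reported for compound-exposed, repair-deficient yeast.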

[6] = NCI Yeast Anticancer Drug Screen. Data for the mec2-1 strain (AID 157); settings: S. cerevisiae mec2-1 strain, hits give high values
Outline: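 Growth inhibition is read against vehicle-treated controls after compound exposure of the mec2-1 yeast strain, which is defective in DNA damage repair or cell cycle control.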

[7] = NCI Yeast Anticancer Drug Screen. Data for the sgs1 mgt1 strain (AID 161);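 note: 0% = growth of cultures given vehicle only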; settings: S. cerevisiae sgs1 mgt1 strain, hits give high values
Outline: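 Yeast cells carrying a defined DNA-repair defect were exposed to test compounds. Growth inhibition was measured relative to vehicle-treated controls.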

[8] = NCI Yeast Anticancer Drug Screen. Data for the CLN2oe strain (AID 163);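 note: 0% = growth of vehicle-only control cultures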; settings: S. cerevisiae CLN2oe strain, hits give high values
Outline: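 Compound-treated yeast; growth vs vehicle ctrl = % inhibition. Genetically altered strain (cell-cycle control).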

[9] = NCI Yeast Anticancer Drug Screen. Data for the cln2 rad14 strain (AID 165);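 note: 0% = growth equal to vehicle treated cultures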; settings: S. cerevisiae cln2 rad14 strain, hits give high values
Outline: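 Growth inhibition, relative to vehicle-treated controls, is the read-out. The test organism is a yeast strain with defined genetic alterations, cln2 rad14.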

[10] = NCI Yeast Anticancer Drug Screen. Data for the bub3 strain (AID 167); settings: S. cerevisiae bub3 mutant strain, hits give high values
Outline: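 Mutant yeast screening strain plus compound; vehicle-treated cultures serve as the 0% inhibition reference.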

[11] = NCI Yeast Anticancer Drug Screen. Data for the wt2 strain (AID 169); settings: S. cerevisiae wt2 strain growth inhibition, hits give high values
Outline: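 Compound exposure of yeast; growth compared with vehicle controls; inhibition reported.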

[12] = NCI Yeast Anticancer Drug Screen. Data for the mlh1 strain (AID 171);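 note: 0% = growth of vehicle-treated control cultures of the same strain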; settings: S. cerevisiae mlh1 strain growth inhibition, hits give high values
Outline: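 Compounds are applied to a genetically altered yeast strain, and its growth is compared with that of vehicle-treated cultures to give percent inhibition.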

[13] = NCI Yeast Anticancer Drug Screen. Data for the sgs1 strain (AID 173);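 note: 0% = growth of vehicle-only control cultures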; settings: S. cerevisiae sgs1 mutant, hits give high values
Outline: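 Compounds applied to genetically altered yeast; growth compared with vehicle-treated cultures to give % inhibition.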

[14] = NCI Yeast Anticancer Drug Screen. Data for the mlh1 rad18 strain (AID 175); settings: S. cerevisiae mlh1 rad18 strain growth inhibition, hits give high values
Outline: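 Cells of a genetically altered yeast strain, deficient in DNA damage repair, were treated with compound. Their growth was then compared with that of vehicle-treated cultures to give inhibition.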

[15] = NCI Yeast Anticancer Drug Screen. Data for the rad18 strain (AID 177); settings: S. cerevisiae rad18 mutant growth inhibition, hits give high values
Outline: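 Compounds are applied to a repair-deficient yeast strain, and growth is compared with that of vehicle-treated cultures to give percent inhibition.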

[16] = at 5.0 µM (retest, dose inferred, filed as 0.5)
[17] = at 50.0 µM (retest, dose inferred, filed as 5.0)

Measured: growth inhibition

OC1(c2ccccc2)C2CC=CC2C1(c1ccccc1)c1ccccc1 (stereo not drawn)
inactive: [1]; at 1.2 µM 0% | [1]; at 3.7 µM -1% | [1]; at 11.0 µM 4% | [1]; at 33.0 µM 34% | [1]; at 100.0 µM 63% | [2]; at 1.2 µM -4% | [2]; at 3.7 µM -7% | [2]; at 11.0 µM -8% | [2]; at 33.0 µM -7% | [2]; at 100.0 µM 21% | [3]; at 1.2 µM -7% | [3]; at 3.7 µM -1% | [3]; at 11.0 µM 2% | [3]; at 33.0 µM -5% | [3]; at 100.0 µM -5% | [4]; at 1.2 µM -4% | [4]; at 3.7 µM -2% | [4]; at 11.0 µM -5% | [4]; at 33.0 µM -4% | [4]; at 100.0 µM 16% | [5]; at 1.2 µM -2% | [5]; at 3.7 µM 6% | [5]; [16] 12% | [5]; at 11.0 µM 12% | [5]; at 33.0 µM 43% | [5]; [17] 53% | [5]; at 50.0 µM 12.1% | [5]; at 100.0 µM 62% | [6]; at 1.2 µM -3% | [6]; at 3.7 µM -2% | [6]; [16] -6% | [6]; at 11.0 µM -6% | [6]; at 33.0 µM 18% | [6]; [17] -10% | [6]; at 50.0 µM -14.2% | [6]; at 100.0 µM 49% | [7]; [16] 16% | [7]; at 50.0 µM 11.1% | [8]; at 1.2 µM 2% | [8]; at 3.7 µM 8% | [8]; at 11.0 µM 2% | [8]; at 33.0 µM -7% | [8]; at 100.0 µM 10% | [9]; [16] 15% | [9]; [17] 19% | [9]; at 50.0 µM -3.15% | [10]; at 1.2 µM 0% | [10]; at 3.7 µM 2% | [10]; [16] -3% | [10]; at 11.0 µM -9% | [10]; at 33.0 µM 2% | [10]; [17] 52% | [10]; at 50.0 µM 10.9% | [10]; at 100.0 µM 27% | [11]; at 1.2 µM -8% | [11]; at 3.7 µM -11% | [11]; at 11.0 µM -8% | [11]; at 33.0 µM 7% | [11]; at 100.0 µM 54% | [12]; at 1.2 µM -3% | [12]; at 3.7 µM 1% | [12]; at 11.0 µM 7% | [12]; at 33.0 µM 13% | [12]; at 100.0 µM 45% | [13]; at 1.2 µM -15% | [13]; at 3.7 µM -2% | [13]; at 11.0 µM -2% | [13]; at 33.0 µM 54% | [14]; [16] 19% | [14]; at 50.0 µM 0.45% | [15]; at 1.2 µM -8% | [15]; at 3.7 µM -4% | [15]; at 11.0 µM -4% | [15]; at 33.0 µM 1% | [15]; at 100.0 µM 41%
active: [7]; [17] 70% | [13]; at 100.0 µM 77% | [14]; [17] 76%
